# Columns and labels:
# Settings in all cases: concentration: 1 μM, replicates: in singlicate; n = 1
# AKT3 = test system: AKT3
# ALK = test system: ALK
# AMPK-alpha1 = test system: T1, AMPK-alpha1
# T1 construct: gene PRKAA1
# AMPK-alpha2 = test system: T2, AMPK-alpha2
# T2 construct: gene PRKAA2
# ANKK1 = test system: ANKK1
# ARK5 = test system: T3, ARK5
# T3 construct: gene NUAK1
# ASK1 = test system: T4, ASK1
# T4 construct: gene MAP3K5
# ASK2 = test system: T5, ASK2
# T5 construct: gene MAP3K6
# AURKA = test system: AURKA
# AURKB = test system: AURKB
# AURKC = test system: AURKC
# AXL = test system: AXL
# BIKE = test system: T6, BIKE
# T6 construct: gene BMP2K
# BLK = test system: BLK
# BMPR1A = test system: BMPR1A
# BMPR1B = test system: BMPR1B
# BMPR2 = test system: BMPR2
# BMX = test system: BMX
# BRAF = test system: BRAF
# BRK = test system: T7, BRK
# T7 construct: gene PTK6
# 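Further: KINOMEscan kinase panel screen.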
SMILES,%Inh (AKT3) [%],%Inh (ALK) [%],%Inh (AMPK-alpha1) [%],%Inh (AMPK-alpha2) [%],%Inh (ANKK1) [%],%Inh (ARK5) [%],%Inh (ASK1) [%],%Inh (ASK2) [%],%Inh (AURKA) [%],%Inh (AURKB) [%],%Inh (AURKC) [%],%Inh (AXL) [%],%Inh (BIKE) [%],%Inh (BLK) [%],%Inh (BMPR1A) [%],%Inh (BMPR1B) [%],%Inh (BMPR2) [%],%Inh (BMX) [%],%Inh (BRAF) [%],%Inh (BRK) [%]
OCCOCCn1ccc2ncnc(Nc3ccc(Oc4cccc(Cl)c4)c(Cl)c3)c21,0,0,0,0,0,0,0,0,0,0,0,0,0,3,1,0,0,13,0,0
CCC(CC)(CC)n1cnc2c(N)ncnc21 [SKF-97620],2,0,8,54,17,0,2,26,28,24,0,0,0,0,7,16,53,0,10,0
Cc1ccc(O)cc1Nc1cc(C(F)(F)F)nc2ccc(-c3ccncc3)cc12 [GW630823],0,0,0,0,0,0,30,0,0,0,5,0,7,12,0,0,0,17,0,11
Nc1nc(-c2ccccn2)c(-c2ccnc3ccccc23)s1 [GW548057],0,17,14,1,20,24,2,0,17,0,25,8,33,9,0,35,32,9,0,1
COc1ccc(-c2oc3ncnc(N)c3c2-c2ccc(OC)cc2)cc1 [SB-589132],0,32,0,10,0,13,11,7,0,30,0,13,0,66,0,0,30,0,38,15
Cl.Fc1ccccc1COc1ccc(Nc2ncnc3ccc(-c4nnc(C(F)(F)F)o4)cc23)cc1Cl [GW424170],0,0,0,0,0,0,0,0,13,0,0,0,9,21,0,0,5,1,0,6
COc1ccc(Nc2nccc(N3CCC(NC(=O)Nc4ccc5c(c4)OCO5)C3)n2)cc1 (centres unmarked) [GSK1379745],0,20,24,24,2,9,9,5,6,13,43,22,33,25,13,0,23,13,2,10

# Source: PMC5540273 (PLoS ONE, 2017)
